High-throughput results deposited in PubChem BioAssay by several laboratories.
MPTP inh = mitochondrial permeability transition pore inhibitors, primary screen, biochemical, isolated mouse mitochondria, absorbance. hit rate 1.4% among 360,000. Ca2+ swelling absorbance, 30 min. inhibition, % at 10 µM;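 active = inhibition of 50% or more, scaled per plate between neutral and stimulator controls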;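 also: 0% = DMSO wells given calcium and 100% = 1 mM EGTA wells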
GRIN3A LBD mod = binders of NR3A ligand-binding domain, primary screen, biophysical, differential scanning fluorimetry, uHTS; Glutamate receptor ionotropic, NMDA 3A (GRIN3A) ligand-binding domain; NR3A LBD differential scanning fluorimetry, Tm shift; 0% = protein alone, 100% = glycine-bound protein; Tm shift relative to glycine control, % at 25 µM; hit rate 2.5% among 340,000; AID 1259313, 2017;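 active = melting temperature shift of at least 10% of the positive control shift, at one fixed dose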
ANO1 block = TMEM16A chloride channel inhibitors, primary screen, cell-based, HTS | Anoctamin-1 (Mus musculus), Q8BHY3 | HEK293 TMEM16A/YFP iodide influx fluorescence, ionomycin | normalized B-score (activity score, 25-100; higher = stronger inhibition) at 10 µM | hit rate 1.2% among 310,000 | AID 588511, 2011;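 active = ratio plate-corrected score three or more library SD toward inhibition, starting fluorescence score within five deviations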;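 also: score derived from kinetic fluorescence span divided by baseline fluorescence per well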
Target sequence (Q8BHY3 whole entry, looked up): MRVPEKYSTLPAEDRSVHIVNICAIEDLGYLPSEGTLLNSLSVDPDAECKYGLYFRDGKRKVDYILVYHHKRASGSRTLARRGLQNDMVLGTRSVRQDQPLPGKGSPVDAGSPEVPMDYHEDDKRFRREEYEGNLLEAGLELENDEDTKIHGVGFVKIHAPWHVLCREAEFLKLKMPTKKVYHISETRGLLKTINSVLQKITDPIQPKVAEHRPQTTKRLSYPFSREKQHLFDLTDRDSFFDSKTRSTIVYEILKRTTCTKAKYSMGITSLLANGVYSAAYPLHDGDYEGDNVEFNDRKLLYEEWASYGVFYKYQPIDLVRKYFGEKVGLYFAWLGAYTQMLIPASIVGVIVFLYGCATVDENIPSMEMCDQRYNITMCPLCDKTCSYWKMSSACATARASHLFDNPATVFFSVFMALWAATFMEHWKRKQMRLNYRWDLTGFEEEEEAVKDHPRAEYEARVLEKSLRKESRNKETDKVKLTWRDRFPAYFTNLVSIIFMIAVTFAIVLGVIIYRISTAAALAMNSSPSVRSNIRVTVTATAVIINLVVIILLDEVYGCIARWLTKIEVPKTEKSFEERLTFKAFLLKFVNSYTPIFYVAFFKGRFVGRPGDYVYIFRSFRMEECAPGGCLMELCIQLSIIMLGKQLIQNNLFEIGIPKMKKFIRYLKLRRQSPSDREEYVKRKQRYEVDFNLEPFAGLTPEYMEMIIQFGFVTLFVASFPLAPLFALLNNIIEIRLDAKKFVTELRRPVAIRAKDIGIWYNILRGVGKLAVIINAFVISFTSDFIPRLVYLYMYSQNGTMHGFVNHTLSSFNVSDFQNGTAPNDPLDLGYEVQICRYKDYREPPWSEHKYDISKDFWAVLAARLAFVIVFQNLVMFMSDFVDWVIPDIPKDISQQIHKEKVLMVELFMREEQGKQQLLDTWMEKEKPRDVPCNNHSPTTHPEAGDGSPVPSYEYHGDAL
CRFR2-BP ag = agonists of CRF-BP/CRF-R2 complex, primary screen, cell-based, HEK293, calcium dye fluorescence, uHTS; CRF-binding protein / CRF receptor 2 complex (human); calcium dye fluorescence (FLIPR); percent of saturating CRF peptide response; activation, % at 13.2 µM; AID 588473, 2011; hit rate 0.46% among 350,000;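 active = activation of at least 50%, plus an integration ratio under a set limit after plate pattern correction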;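 also: plate controls were neutral control wells without compound for no effect and CRF at EC100 for full effect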
TMEM16A act = TMEM16A chloride channel activators or potentiators, primary screen, cell-based, HTS. AID 623877, 2012. hit rate 0.3% among 340,000. B-score at 10 µM. Anoctamin-1 (Mus musculus), Q8BHY3. HEK293 TMEM16A/YFP-H148Q/I152L, iodide quench fluorescence; hits give low values;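 active = fluorescence-ratio B-score plate-corrected deviation score at least 3 library SD below zero, with starting fluorescence score within 5 deviations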;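 also: channel opened by trigger with iodide after compound preincubation; score built on the fluorescence ratio of max minus min over baseline; more negative score means more quench and so TMEM16A activation or potentiation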
CRFBP-R2 block = antagonists of CRF-BP/CRF-R2 complex, primary screen, cell-based, HEK293, calcium dye fluorescence, uHTS; CRF-induced calcium fluorescence; inhibition, % at 11.8 µM; hit rate 0.59% among 350,000; AID 588475, 2011;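 active = inhibition of the ligand-induced calcium signal above about 50% at the single tested concentration, limit read from the data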
* = called active by the depositor; i = inactive; / = no result shown. Most compounds without a hit are left out; they make up all but 5.1% or so of the library.

SMILES | MPTP inh | GRIN3A LBD mod | ANO1 block | CRFR2-BP ag | TMEM16A act | CRFBP-R2 block
CCNC(=O)OCCC12CC3CC(CC(C3)C1)C2 | 2 | 0 | i | 0 | i | -124
COc1ccc(/C=C2/SC(=S)N(CCCC(=O)Nc3cccc(O)c3)C2=O)cc1 | -1 | 12* | i | -1 | i | 10
Cc1cc(C(=O)NN)c2cc(Br)ccc2n1 | -1 | 1 | i | 0 | i | 17
Cc1ccc(-c2nnn(CC(=O)Nc3ccc(S(=O)(=O)N4CCC(C)CC4)cc3)n2)cc1 | 20 | 55* | i | 1 | i | 12
Cc1nc(C(F)(F)F)c(C(=O)NC(=O)Nc2ccccc2)s1 | -3 | -1 | i | -1 | i | -9
C#CC(C)(O)C1CC(CC(=O)O)C1(C)C (stereo not drawn) | -1 | 0 | / | -2 | i | 4
CCCN1C(=O)/C(=C/c2c(N3CCNC(=O)C3CC(=O)OCC)nc3c(C)cccn3c2=O)SC1=S (stereo not drawn) | 5 | -9 | i | 191* | i | -200
CCn1cc(/C=C/c2cc[n+](C)cc2)c2ccccc21 | 0 | 2 | i | 56* | i | -24
CCNc1c2c3c(cccc3n(C)c1=O)C(=O)c1ccccc1-2 | / | 4 | i | 179* | / | -158
C=CCn1c(COc2ccccc2)nnc1SCC(=O)N/N=C/c1cc(Cl)ccc1O | 0 | -6 | i | -1 | i | 60*
O=C(CSc1nnc2scc(-c3ccccc3)n12)N1CCN(Cc2ccccc2)CC1 | 0 | 0 | i | -3 | i | 7
CCOC(=O)C1=NN(c2ccccc2)C2=NC(C)=C(C(=O)OC)C(c3cccs3)N12 (stereo not drawn) | 1 | 3 | i | 2 | i | 75*
CCOC(=O)C1=C(C)N=c2sc(=Cc3ccc(OCC(=O)O)cc3)c(=O)n2C1c1ccc(Cl)cc1 (stereo not drawn) | -1 | / | / | / | / | /
CCCS(=O)(=O)NC(=O)C1(C)CCCN(C(=O)c2nc3ccccc3s2)C1 (stereo not drawn) | -2 | / | / | / | / | /
C/C(=C\C=C(C#N)C#N)c1cc(C#N)c(N)o1 | 14 | -1 | / | 64* | i | -50
COc1ccc(Br)cc1CNc1ccc(O)cc1 | -4 | -2 | i | 1 | i | 3
COc1ccc(Nc2nnc(SC(C(=O)Nc3cc(C)ccc3C)c3ccccc3)s2)cc1 (stereo not drawn) | 6 | 17* | i | 2 | i | -25
Cc1ccc(NC(=O)CN(C)C(=O)CSc2nc3ccccc3c(=O)n2Cc2ccco2)cc1 | 1 | -5 | 100* | -1 | i | -1
O=C(Nc1cccc(S(=O)(=O)Nc2ccccc2Cl)c1)c1ccc(N2CCCC2)c([N+](=O)[O-])c1 | 10 | 11* | i | -2 | i | 3
Cc1ccc(NC(=O)c2cc(-c3ccccc3O)n[nH]2)cc1Cl | -1 | 26* | i | 4 | i | -1
O=C(Nc1ccc(C(=O)O)cc1)Nc1ccc([N+](=O)[O-])cc1 | 14 | 1 | i | 0 | i | 4
O=C(Nc1ccccc1)NC1CCCCCCC1 | 15 | -2 | i | 0 | i | 4
CCOc1ccc(S(=O)(=O)n2ccc(C)n2)c2ccccc12 | 1 | -1 | i | -2 | i | 55*
Fc1ccc(COc2cccc(CNCc3ccncc3)c2)cc1 | 32 | -1 | 25* | 0 | i | 0
COc1ccc(NC(=O)c2onc(C)c2Cl)cc1 | 0 | -1 | i | -4 | i | -9
SMILES | MPTP inh | GRIN3A LBD mod | ANO1 block | CRFR2-BP ag | TMEM16A act | CRFBP-R2 block
CCOCCCNC(=O)CS(=O)(=O)Cc1nc(-c2cccc(OC)c2)oc1C | 0 | -3 | 25* | -2 | i | 0
CC(=O)N1CC=C2C(C#N)=C(N)C(C#N)(C#N)C(CCc3ccccc3)C2C1 (stereo not drawn) | 1 | -2 | i | -1 | i | -1
COc1ccc(Cl)cc1NC(=O)C(C)NC(c1ccccc1)c1ccccc1 (stereo not drawn) | 0 | 3 | i | -1 | i | 53*
CN(C)c1ccc(/C=C2\SC(N3CCCCC3)=NC2=O)cc1 | 0 | -1 | i | 51* | i | -59
NC(=O)Nc1ccc(C(=O)OCC(=O)Nc2sccc2C(N)=O)cc1 | 0 | 32* | / | 2 | i | -7
COc1ccccc1-n1ccn(CC(=O)Nc2ccc(C)cc2Cl)c(=O)c1=O | 0 | 1 | i | -1 | i | 6
CSc1nnc(C)c(/C=C/Nc2ccc(C)cc2)n1 | 0 | -2 | i | 105* | i | -145
CCOc1ccc(NC(=O)Nc2ccc(Cc3ccncc3)cc2)cc1 | 14 | 7 | i | -3 | i | -9
C=CCn1c(=NC(=O)c2sc3ccccc3c2Cl)sc2cc(S(N)(=O)=O)ccc21 | 4 | 16* | i | 1 | i | -17
O=C(Nc1cccc(S(=O)(=O)N2CCCCCC2)c1)c1ccc(Cl)nc1 | 4 | -4 | / | -2 | i | 0
CCCCC(=O)OCC(=O)C1(O)Cc2c(O)c3c(c(O)c2C(OC2CC(NC(=O)C(F)(F)F)C(O)C(C)O2)C1)C(=O)c1c(OC)cccc1C3=O (stereo not drawn) | 4 | 5 | / | 33 | i | -67
Cc1cc(NC(=O)COC(=O)c2oc3c(ccc4ccccc43)c2C)no1 | -1 | 0 | i | -2 | i | 15
Cc1ccc(-c2nc(CS(=O)CC(=O)NCCN3CCCCCC3)c(C)o2)cc1 (stereo not drawn) | -2 | 3 | i | 0 | i | 6
COc1ncnc2c1ncn2CCCN[C@H](C)c1cccc2ccccc12 | -4 | / | / | 0 | / | -3
CC(C)c1nc2c(s1)CCc1onc(-c3cccc([N+](=O)[O-])c3)c1-2 | 0 | -5 | i | 0 | i | 3
Cc1ccc(-c2nc(CSCC(=O)N3CCN(c4ccccn4)CC3)c(C)o2)cc1 | 16 | -3 | 25* | -4 | i | -10
CCOc1ccc(OCCC(=O)N(CC)CC(=O)NCc2ccc(Cl)cc2)cc1 | 0 | -1 | i | 0 | i | -6
O=S1(=O)c2c(Oc3cccc4ccccc34)cccc2OC(COCc2ccccc2)CN1C1CCCC1 (stereo not drawn) | -2 | 18* | / | 4 | / | 0
